RGS16-Gao HTS: regulators of human RGS16-Galphao interaction; O15492+P09471; bead-based flow cytometry RGS16-Galphao binding, fluorescence; actives lie on both sides; 220,000 compounds, 0.38% hits; binding response (% of control), % at 10 µM;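 note: Galphao activated by GDP with aluminum fluoride before binding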
GSH fluor: compound fluoresces at 488/530 nm on GSH beads; AID 1776; 190,000 compounds, 0.25% hits; GSH beads flow cytometry, compound fluorescence 488/530 nm; stronger effect = higher value; fluorescence (KMESF) at 10 µM; in the data active = fluorescence above about 89;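 note: glutathione beads carrying GST-tagged Bcl family fusion proteins plus one bare bead set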
RGS7-Gao: human RGS7-Galphao interaction regulation. Multiplexed bead flow cytometry, RGS7-Galphao binding; actives lie on both sides. binding response (% of control), % at 10 µM. 220,000 compounds, 0.35% hits. AID 1439; in the data active = binding response below about 49% or above about 150%; inconclusive = no clear call, values can overlap the other calls; inactive = in between;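 note: fluorescent Galphao held in activated GDP-AlF4 state binding bead-coupled RGS7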
Target sequence (P09471 whole entry, looked up): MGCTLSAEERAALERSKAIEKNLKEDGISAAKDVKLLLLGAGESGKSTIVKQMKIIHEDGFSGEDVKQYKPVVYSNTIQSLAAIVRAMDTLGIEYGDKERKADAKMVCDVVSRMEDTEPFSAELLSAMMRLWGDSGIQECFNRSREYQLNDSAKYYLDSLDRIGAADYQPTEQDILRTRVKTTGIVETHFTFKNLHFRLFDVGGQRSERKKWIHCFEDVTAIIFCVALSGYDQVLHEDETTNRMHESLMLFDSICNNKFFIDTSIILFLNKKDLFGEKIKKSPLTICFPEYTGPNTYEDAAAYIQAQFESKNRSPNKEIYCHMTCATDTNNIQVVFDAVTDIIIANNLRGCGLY
RGS8-Gao reg: human RGS8-Galphao interaction regulation; P09471; multiplexed bead flow cytometry, RGS8-Galphao binding; actives lie on both sides; response (percent of control binding), % at 10 µM; 220,000 compounds, 0.34% hits; in the data active = response below about 60% or above about 140%; inactive = in between;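 note: Galphao activated as the GDP aluminium fluoride complex binding bead-coupled RGS8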
Avidin fluor: avidin bead compound fluorescence profile. Avidin beads, compound fluorescence 488/530 nm, flow cytometry; stronger effect = higher value. fluorescence (KMESF) at 10 µM. 220,000 compounds, 0.38% hits. AID 1775; in the data active = fluorescence above about 47
RGS4-Gao reg: human RGS4-Galphao interaction regulation; binding response (% of control), % at 10 µM; 220,000 compounds, 0.33% hits; AID 1415; P09471; Multiplexed bead flow cytometry, RGS4-Galphao binding; actives lie on both sides; in the data active = binding response below about 49% or above about 150%; inactive = in between;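 note: fluorescent Galphao activated with aluminum fluoride binding bead-coupled RGS4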
RGS4-Gao HTS: modulates binding between human RGS4 and Galphao. shares compounds with RGS16-Gao HTS. 1,600 compounds, 99% hits. RGS4–Galpha-o binding response, % at 10 µM. multiplexed bead flow cytometry, RGS–Galpha-o binding;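 note: fluorescently labeled Galpha-o bound to GDP with aluminium fluoride binding biotinylated RGS beads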
Target sequence (P09471 whole entry, looked up): as above
Target sequence (P49798 whole entry, looked up): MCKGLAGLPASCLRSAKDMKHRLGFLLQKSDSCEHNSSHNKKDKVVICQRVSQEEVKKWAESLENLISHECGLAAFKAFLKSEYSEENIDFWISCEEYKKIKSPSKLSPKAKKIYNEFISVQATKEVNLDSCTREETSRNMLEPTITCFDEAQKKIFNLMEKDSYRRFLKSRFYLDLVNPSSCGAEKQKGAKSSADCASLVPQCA
Biotin-avidin: counter-screen: compounds disrupting biotin binding to avidin beads | shares compounds with RGS16-Gao HTS | streptavidin beads, fluorescein-biotin binding, flow cytometry | inhibition, % at 10 µM | 1,700 tested, under 10 active | AID 1783;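 active = inhibition above 50%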;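 note: median green fluorescence of gated singlet beads compared with DMSO control wells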
RGS8-Gao single: confirmation of regulators of human RGS8-Galphao interaction; shares compounds with RGS16-Gao HTS; bead-based flow cytometry RGS8-Galphao binding, fluorescence; actives lie on both sides; binding response (% of control), % at 10 µM; 1,700 compounds, 3% hits; AID 1836; in the data active = binding response below about 72% or above about 130%; inactive = in between;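 note: Galphao activated as GDP AlF4 complex before binding bead RGS8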
RGS7-Gao confirm: confirmation of regulators of human RGS7-Galphao interaction; 1,700 compounds, 7.8% hits; response (percent of control binding), % at 10 µM; shares compounds with RGS16-Gao HTS; AID 1837; bead-based flow cytometry RGS7-Galphao binding; actives lie on both sides; in the data active = response below about 75% or above about 130%; inactive = in between;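 note: fluorescent Galphao activated with GDP and aluminum fluoride binding bead-coupled RGS7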
RGS16-Gao conf: RGS16-Galphao interaction regulation, single point confirmation. shares compounds with RGS16-Gao HTS. bead-based flow cytometry, RGS16-Galphao binding; actives lie on both sides. response (% of control binding), % at 10 µM. 1,700 compounds, 4% hits; in the data active = response below about 74% or above about 130%; inactive = in between;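 note: Galphao activated as the GDP aluminium fluoride complex binding bead-coupled RGS16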
RGS4-Gao single: RGS4-Galphao interaction regulation, single point confirmation; 1,700 compounds, 4% hits; binding response (% of control), % at 10 µM; RGS4-Galphao binding, multiplexed bead flow cytometry; actives lie on both sides; shares compounds with RGS16-Gao HTS; AID 1840; in the data active = binding response below about 74% or above about 130%; inactive = in between
RGS19-Gao conf: confirmation of regulators of human RGS19-Galphao interaction; shares compounds with RGS16-Gao HTS; bead-based flow cytometry RGS19-Galphao binding; actives lie on both sides; response (percent of control binding), % at 10 µM; 1,700 compounds, 5% hits; AID 1841; in the data active = response below about 50% or above about 160%; inactive = in between
Each line names hits and unclear results; the compound was inactive in the other large screens (follow-up assays come after a bar, where shown); [ ] = remark or other dose. An excerpt weighted towards active compounds, which were near 1.2% of everything screened. Unless noted, the rule behind the calls is not given here.

CCOC(=O)c1[nH]c2cc(OC)c(OC)cc2c1NC(=O)CCN1CCSCC1	RGS16-Gao HTS 9.8, RGS7-Gao inconclusive, RGS8-Gao reg 21.3, RGS4-Gao reg 17.1 (no result: GSH fluor) | Biotin-avidin inactive | RGS8-Gao single inactive | RGS7-Gao confirm inactive | RGS16-Gao conf inactive | RGS4-Gao single inactive | RGS19-Gao conf inactive
O=C(NNC(=S)Nc1ccc(Br)cc1Cl)c1ccncc1	RGS7-Gao 164.3[activator], Avidin fluor 90 | RGS4-Gao HTS 112.4 | Biotin-avidin inactive | RGS8-Gao single inactive | RGS7-Gao confirm inactive | RGS16-Gao conf inactive | RGS4-Gao single inactive | RGS19-Gao conf inactive
Cc1ccc(N2CN=c3s/c(=C\c4ccccn4)c(=O)n3C2)cc1	RGS7-Gao 48.2, RGS8-Gao reg 59.5 | RGS4-Gao HTS 51.3 | Biotin-avidin inactive | RGS8-Gao single inactive | RGS7-Gao confirm inactive | RGS16-Gao conf inactive | RGS4-Gao single inactive | RGS19-Gao conf inactive
CC(C)(O)C#Cc1ccc(CN2CCN(C3CCCC3)C(CCO)C2)cc1 (stereo unspecified)	none
Cn1c(CSCc2ccc(Cl)cc2)nnc1SCC(=O)Nc1nc2ccccc2s1	none (no result: RGS16-Gao HTS, RGS7-Gao, RGS8-Gao reg, Avidin fluor, RGS4-Gao reg) | Biotin-avidin inactive | RGS8-Gao single inactive | RGS7-Gao confirm inactive | RGS16-Gao conf inactive | RGS4-Gao single inactive | RGS19-Gao conf inactive
CC(C)CNC(=O)NC(=O)COC(=O)c1ccccc1Sc1ccc(C(F)(F)F)cc1[N+](=O)[O-]	none
O=C(CSc1nnnn1-c1ccccc1)Nc1ccc(Cl)cc1	none
O=C(CSc1nnc(C2CC2)n1Cc1ccco1)NCC(F)(F)F	RGS7-Gao inconclusive
CCOC(=O)Cc1csc(NC(=O)c2sc3nc4c(C)cc(C)cc4cc3c2N)n1	none
c1ccc(-c2ccc3c(c2)NCCN3)cc1	RGS7-Gao inconclusive (no result: GSH fluor)
COC(=O)c1cc(O)cc(OC)c1Oc1cc(C)cc(O)c1C(=O)O	RGS7-Gao inconclusive (no result: GSH fluor)
Cc1c(-n2c(SCC(=O)NC(C)C)nc3ccccc3c2=O)c(=O)n(-c2ccccc2)n1C	RGS7-Gao inconclusive
C(=N\c1nc2ccccc2n1CCN1CCCCC1)/c1ccc2c(c1)OCO2	none
COc1ccc(OC)c(NC(=O)N2CCCC(C(=O)c3ccccc3OC)C2)c1 (stereo unspecified)	none
O=C(C(=O)N1CCCc2ccccc21)N1CCCc2ccccc21	RGS16-Gao HTS 182[activator] | RGS4-Gao HTS 105 | Biotin-avidin inactive | RGS8-Gao single inactive | RGS7-Gao confirm inactive | RGS16-Gao conf inactive | RGS4-Gao single inactive | RGS19-Gao conf inactive
Cc1cc(C)cc(N(CC(=O)NCc2ccco2)C(=O)CCC(=O)Nc2ccccn2)c1	none
Cc1ccc(NC2(c3nnnn3-c3c(C)cccc3C)CCCCC2)cc1	RGS16-Gao HTS 280.8[activator] | RGS4-Gao HTS 116.1 | Biotin-avidin inactive | RGS8-Gao single inactive | RGS7-Gao confirm inactive | RGS16-Gao conf inactive | RGS4-Gao single inactive | RGS19-Gao conf inactive
CC1CCCC(C)N1C(=O)c1cccc2c1-c1ccccc1/C2=N/O (stereo unspecified)	RGS7-Gao 165.5[activator], Avidin fluor 143 | RGS4-Gao HTS 109.8 | Biotin-avidin inactive | RGS8-Gao single inactive | RGS7-Gao confirm inactive | RGS16-Gao conf inactive | RGS4-Gao single inactive | RGS19-Gao conf inactive
Cc1ccc(C)c(NC(=O)c2ccccc2NS(=O)(=O)c2cc([N+](=O)[O-])ccc2C)c1	RGS16-Gao HTS 188.4[activator] | RGS4-Gao HTS 103.7
COCC1CCN(Cc2nc(-c3ccc(OC)cc3)no2)CC1	none
Cc1noc(C)c1CSc1ncnc2sc3c(c12)CCCCC3	none
O/N=C/c1ccc(OCc2ccccc2)c(Cl)c1	none
CCN1CCN(C(=O)CCc2nnc(CCCCc3ccccc3)o2)[C@@H](C)C1=O	none
O/N=C/c1ccc(OCc2ccccc2)c(Br)c1	RGS16-Gao HTS 3.0 | RGS4-Gao HTS 84.4 | Biotin-avidin inactive | RGS8-Gao single inactive | RGS7-Gao confirm inactive | RGS16-Gao conf inactive | RGS4-Gao single inactive | RGS19-Gao conf inactive
O=C(NCCCN1CCN(c2ccc(F)cc2)CC1)c1cccc(N2CCCC2=O)c1	none
O=C(CN1CCc2ccccc2C1)Nc1ccc(Br)cc1	RGS8-Gao reg 146[activator] | RGS4-Gao HTS 120 | Biotin-avidin inactive | RGS8-Gao single inactive | RGS7-Gao confirm inactive | RGS16-Gao conf inactive | RGS4-Gao single inactive | RGS19-Gao conf inactive
O=C(c1ccccc1Sc1c(Cl)cccc1[N+](=O)[O-])N1CCOCC1	none
O=C1C(Cl)=C(N2CCCCC2)C(=O)C(Cl)=C1c1cnc(N2CCCCC2)s1	RGS7-Gao 43, RGS8-Gao reg 50 | RGS4-Gao HTS 69 | Biotin-avidin inactive | RGS8-Gao single 37 | RGS7-Gao confirm 16 | RGS16-Gao conf 27 | RGS4-Gao single 59 | RGS19-Gao conf -8.5
O=C1CCC(N2C(=O)c3ccccc3C2=O)C(=O)N1 (stereo unspecified)	RGS7-Gao 23, RGS8-Gao reg 46, RGS4-Gao reg 37 | Biotin-avidin inactive | RGS8-Gao single inactive | RGS7-Gao confirm inactive | RGS16-Gao conf inactive | RGS4-Gao single inactive | RGS19-Gao conf inactive

Screening results from PubChem.
